A selection: hits, their analogues and other compounds. The true share with any hit is near 9.3%.
NPC1 promoter act: qHTS Assay for NPC1 Promoter Activators; Huh7 NPC1 promoter luciferase reporter, 24 h; Potency, µM (series often up to 9.22 µM), inactives show at the top dose activation, usual class: activators; actives 2.4% (n = 320,000); further: % of control where 0% means no effect; nearly all actives have a fitted effect of over 60% in size
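Luminescence read-out of NPC1 promoter-driven luciferase in stably transfected Huh7 cells; compounds delivered in DMSO and left 24 h at 37C, 5% CO2, qHTS titration format.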
ELG1 repair inh: qHTS screen for small molecules that inhibit ELG1-dependent DNA repair in human embryonic kidney (HEK293T) cells expressing luciferase-tagged ELG1; actives 2.3% (n = 330,000); AID 504467, 2011; HEK293T ELG1-luciferase reporter, luminescence, 16 h; DNA damage induced by 5-fluorouridine; Potency, µM (titrated, usually from 46.1 µM), for inactives: top-dose activity change, negative = inhibition, usual class: inhibitors; further: on the % scale 0 is the no-effect control and ±100 the full control effect; nearly all actives have a fitted effect of over 55% in size
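DMSO vehicle served as the neutral condition. Each well held 2,000 cells given 5-fluorouridine plus compound; after 16 hr at 37 °C/5% CO2, ONE-Glo was added and luciferase measured 30 min later.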
ELG1 genotox: qHTS screen for small molecules that induce genotoxicity in human embryonic kidney (HEK293T) cells expressing luciferase-tagged ELG1. actives 1.3% (n = 330,000). HEK293T ELG1-luciferase reporter, luminescence, 16 h. Potency, µM (doses to about 46 µM), for inactives: at the highest dose activity change, positive = activation, most hits filed as activators; further: % of control where 0% means no effect; nearly all actives have a fitted effect of over 60% in size
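Screening used a luciferase reporter fused to human ELG1 in HEK293T cells. Luminescence was read on a CCD plate imager after 16 hr exposure and 30 min ONE-Glo incubation.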
Rab9 prom act: qHTS Assay for Rab9 Promoter Activators; actives 2.8% (n = 320,000); Potency, µM (series often up to 9.22 µM), inactives show at the highest dose activation, negative = inhibition, actives largely listed as activators; Huh7 Rab9 promoter-luciferase reporter, luminescence, 24 h; further: % of control where 0% means no effect; nearly all actives have a fitted effect of over 60% in size
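Luciferase signal after 10 min detection reagent at ambient indicates Rab9 promoter upregulation; stably transfected Huh7 cells were treated 24 h with compound in DMSO at 37 °C, 5% CO2.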
SMN2 splice enh: qHTS Assay for Enhancers of SMN2 Splice Variant Expression; Potency, µM (titrated, usually from 46.1 µM), for the others: at the top dose activity change, positive = activation, hits mostly activators; HEK293 SMN2-luciferase splicing reporter, luminescence, 30-36 h; actives 2.8% (n = 210,000); further: % of control where 0% means no effect; nearly all actives have a fitted effect of over 55% in size
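qHTS luciferase splicing reporter: luminescence rises when SMN2 exon 7 is included in transfected HEK293 cells. Compound exposure lasted 30-36 h at 37C, with 4.5 mM final sodium butyrate as control, followed by a ONE-Glo read.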
FLuc counter: qHTS profiling assay for firefly luciferase inhibitor/activator using purifed enzyme and Km concentrations of substrates (counterscreen for miR-21 project). Luciferin 4-monooxygenase (Photinus pyralis), P08659. purified FLuc, Km substrates, luminescence inhibition. Potency, µM (doses to about 57.5 µM), for inactives: at the highest dose activity change, negative = inhibition, hits mostly inhibitors. actives 6.9% (n = 360,000). AID 588342, 2011;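 further: plate controls were vehicle for no effect and reference inhibitor for full effect; nearly all actives have a fitted effect of over 55% in size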
Target sequence (P08659 whole entry, looked up): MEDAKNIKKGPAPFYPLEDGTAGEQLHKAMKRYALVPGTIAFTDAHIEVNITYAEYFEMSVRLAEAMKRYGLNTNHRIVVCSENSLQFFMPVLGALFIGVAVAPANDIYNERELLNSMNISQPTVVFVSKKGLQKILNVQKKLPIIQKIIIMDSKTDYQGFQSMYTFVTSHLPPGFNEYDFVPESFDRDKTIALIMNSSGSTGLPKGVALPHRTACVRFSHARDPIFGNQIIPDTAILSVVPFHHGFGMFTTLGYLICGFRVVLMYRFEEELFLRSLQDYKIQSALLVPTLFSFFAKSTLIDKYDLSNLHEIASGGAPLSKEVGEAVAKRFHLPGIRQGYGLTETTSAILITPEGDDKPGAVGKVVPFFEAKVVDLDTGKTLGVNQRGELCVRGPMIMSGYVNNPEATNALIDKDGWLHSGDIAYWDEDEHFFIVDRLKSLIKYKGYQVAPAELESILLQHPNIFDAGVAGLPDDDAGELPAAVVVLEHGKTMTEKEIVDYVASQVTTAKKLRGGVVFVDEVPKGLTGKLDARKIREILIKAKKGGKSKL
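Biochemical qHTS of compounds, final roughly 60 µM downward over six points, against 10 nM purified firefly luciferase using Km concentrations of substrates (10 uM D-luciferin, 10 uM ATP) in Tris acetate pH 7.5 buffer; luminescence output.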
* hit, by the source's call; ? = inconclusive; / = not tested or not shown; [ ] = dose if it differs, or a comment. The call rests on the fitted dose curve; in most records, active means well fitted curve in the direction sought with a large enough effect; inconclusive means small, poorly fitted or top-dose-only effect, or another doubt; inactive means no such curve, though single readings can be large; an effect the other way counts as inactive or inconclusive. Potency means the concentration at half of the fitted maximal effect.

SMILES | NPC1 promoter act | ELG1 repair inh | ELG1 genotox | Rab9 prom act | SMN2 splice enh | FLuc counter
COc1ccccc1/C=C/C=C1\Oc2c(ccc(O)c2CN(C)C)C1=O | 2% | 0% | 2% | 2% | / | 3µM*
O=C(O)Cc1cc(I)c(Oc2cc(I)c(O)c(I)c2)c(I)c1 | / | / | / | / | -5% | /
CC(C)OC(=O)c1cccc(-c2ccc(C=O)o2)c1 | 17% | ? | ? | 15% | 13µM* | ?
CCOc1ccc(NC(=O)c2ccncc2)cc1 | 13% | 22% | ? | 4% | -13% | ?
COc1ccc(/C=N/NC(=O)c2ccc(COc3cccc4cccnc34)cc2)cc1OC | 1% | ? | -12% | 1% | -12% | ?
CN(C)c1ccc(C(C(=O)NCC2CCCO2)N(C(=O)c2snc(C(N)=O)c2N)c2ccccc2)cc1 (stereo not given) | 2% | ? | -29% | 0% | / | 0%
COc1ccc(-c2nc3c(c(=O)[nH]c(=O)n3Cc3ccccc3)n2Cc2ccccc2)cc1 | 0% | 8.2µM* | -10% | -7% | 14% | 1%
O=C(COc1coc(CN2CCN(c3ccccc3F)CC2)cc1=O)NC1CCCCC1 | -1% | -5% | -4% | -8% | / | 0%
COc1ccc(-c2cc(C(=O)N3CCCC3)c3ccccc3n2)cc1OC | 4% | ? | -7% | 0% | / | ?
Cc1ccc2nc(SCC3CCCCO3)[nH]c2c1 (stereo not given) | 0.4µM* | ? | ? | 0.11µM* | / | 1.2µM*
COc1ccccc1NC(=O)CN1CCN(CC(=O)Nc2ccc(Cl)c(C(F)(F)F)c2)CC1 | -3% | 18µM* | -15% | -1% | -38% | -4%
O=C(Nc1cccc(O)c1)c1cccc(C(=O)Nc2cccc(O)c2)c1 | 8% | -6% | -2% | 2% | / | ?
Cc1ccc(C)c(C(=O)COc2ccccc2[N+](=O)[O-])c1 | -2% | 2% | 9% | 8% | 8% | 3%
Cc1cc(C(=O)N/N=C/c2cccnc2)c(C)o1 | -1% | ? | 0% | 15% | -6% | ?
Oc1c(C(c2ccc(Cl)cc2)N2CCCC2)cc(Cl)c2cccnc12 (stereo not given) | 0% | ? | ? | -3% | -62% | -8%
CC(C)n1cnnc1SCC(=O)NCC(=O)Nc1ccc(F)cc1 | 5% | 5% | -1% | 14% | / | 3%
CCc1ccc2nc(N3CCC(C(=O)O)CC3)sc2c1 | / | / | / | / | ? | 0.21µM*
CCCOc1ccc(N2C(=O)CC(N(Cc3ccc(OC)cc3)C(=S)Nc3ccccc3)C2=O)cc1 (stereo not given) | -2% | ? | -1% | -5% | ? | -5%
O=C(N=C1SC2CS(=O)(=O)CC2N1CCc1ccccc1)C1CCCCC1 (stereo not given) | -4% | -7% | 6% | -8% | / | 3%
COc1cc(-c2noc(-c3cccs3)n2)cc(OC)c1OC | 1% | 23µM* | 3% | 4% | ? | -10%
Cc1cc(C)c(C2=CSC3=NS(=O)(=O)CCN23)c(C)c1 | -9% | -8% | -9% | -3% | -2% | 1%
COc1ccc(N/C=C\C(=O)c2ccc3ccccc3c2)cc1 | 2µM* | ? | 17% | 2.8µM* | / | ?
Cc1cc(NC(=O)c2ccc(C)c([N+](=O)[O-])c2)no1 | 10% | ? | 4% | 2% | / | -4%
O=C(Cc1ccccc1)Nc1cc(C(=O)c2ccccc2)ccc1N1CCOCC1 | 1% | 26µM* | -6% | -4% | -17% | 2%
O=C1Cc2c([nH]c3ccc(Br)cc23)-c2ccccc2N1 | 0.52µM* | / | / | 0.37µM* | 11µM* | /
SMILES | NPC1 promoter act | ELG1 repair inh | ELG1 genotox | Rab9 prom act | SMN2 splice enh | FLuc counter
Cc1cc(NC(=O)c2ccc(C)c(C)c2)no1 | 3.5µM* | ? | ? | 2.8µM* | / | 24µM*
COc1cccc2cc(-c3cn4c(n3)sc3cc(F)ccc34)c(=O)oc12 | / | / | / | / | / | 2.4µM*
Cc1c(C)c2c(c(C)c1O)CCC(C)(COc1ccc(CC3SC(=O)NC3=O)cc1)O2 (stereo not given) | / | / | / | / | -7% | /
COc1ccccc1OC(C)C(=O)O (stereo not given) | 1% | 4% | 0% | -2% | -13% | -1%
Cn1c(=O)c2c(-c3ccccc3)n(C3CCCCC3)cc2n(C)c1=O | 3% | 4% | 0% | -4% | -28% | 2%
O=[N+]([O-])c1cccc(S(=O)(=O)Nc2ccc(-c3ccc(N4CCOCC4)nn3)cc2)c1 | 1% | 15% | -1% | 1% | / | 21µM*
c1ccn(-c2ccc(-c3ccn[nH]3)cc2)c1 | ? | ? | 18% | ? | ? | 11µM*
CCc1ccc(NC2=CC(=O)C(=O)c3ccccc32)cc1 | 1% | 1% | -6% | -4% | / | 11µM*
CCCc1ccc(OCc2ccc(C(=O)Nc3ccccc3C(=O)OC)o2)cc1 | / | / | / | / | ? | 19µM*
CCOC(=O)c1cccc(NC(=O)C2CCCN(c3nnc(N4CCCC4=O)s3)C2)c1 (stereo not given) | 0% | -28% | 1% | 1% | / | 0%
COc1ccc(-c2noc(CCCC(=O)N3CCN(c4cc(C)ccc4C)CC3)n2)cc1 | / | ? | 13% | / | / | /
COc1ccc2c(c1)cc(C(=O)N/N=C/c1c(O)c(C(=O)O)cc3ccccc13)n2C | 0% | 14% | 2% | 0% | / | 2.4µM*
CCc1cc(=O)oc2cc(OCC(=O)N3CCC(C(=O)O)CC3)ccc12 | -2% | 28% | 2% | -10% | / | 0%
Cc1cc2c(=O)oc(-c3ccc(Br)cc3)nc2s1 | 27% | ? | ? | 21% | / | 1.9µM*
O=c1nc2n(c3ccccc13)Cc1ccccc1-2 | -2% | 0% | -1% | -2% | 12% | 6%
O=C(COc1ccc2c3c(c(=O)oc2c1)CCC3)N1CCN(c2ccccc2)CC1 | 1% | -4% | -1% | 2% | / | ?
CC1CCC(C(C)C)C(OC(=O)Cn2nnc3c(cnn3-c3ccccc3)c2=O)C1 (stereo not given) | -3% | 16µM* | -8% | 0% | / | -2%
Nc1ccc(-c2cnc(-c3ccc(N)cc3)nc2)cc1 | 1.1µM* | ? | ? | 1.6µM* | 3.5µM* | 3.4µM*

Screening results (PubChem)
